Test results published in article PMC4336329 (PLoS ONE, 2015).
About 14,000 (4.5%) of roughly 310,000 compounds showed an effect of 50% or more. Effects have a minus sign here. Shown is part of a subset that was picked to be rich in strong results.

These molecules were tested against human ether-à-go-go-related gene (hERG) potassium channel (human, UniProt Q12809) (assay: primary screen, population patch clamp on CHO cells stably expressing hERG; higher = less effect of the substance).
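Further: peak tail current of the secondary pulse compared with the same well before compound.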

human ether-à-go-go-related gene (hERG) potassium channel, sequence (Q12809 whole entry, looked up): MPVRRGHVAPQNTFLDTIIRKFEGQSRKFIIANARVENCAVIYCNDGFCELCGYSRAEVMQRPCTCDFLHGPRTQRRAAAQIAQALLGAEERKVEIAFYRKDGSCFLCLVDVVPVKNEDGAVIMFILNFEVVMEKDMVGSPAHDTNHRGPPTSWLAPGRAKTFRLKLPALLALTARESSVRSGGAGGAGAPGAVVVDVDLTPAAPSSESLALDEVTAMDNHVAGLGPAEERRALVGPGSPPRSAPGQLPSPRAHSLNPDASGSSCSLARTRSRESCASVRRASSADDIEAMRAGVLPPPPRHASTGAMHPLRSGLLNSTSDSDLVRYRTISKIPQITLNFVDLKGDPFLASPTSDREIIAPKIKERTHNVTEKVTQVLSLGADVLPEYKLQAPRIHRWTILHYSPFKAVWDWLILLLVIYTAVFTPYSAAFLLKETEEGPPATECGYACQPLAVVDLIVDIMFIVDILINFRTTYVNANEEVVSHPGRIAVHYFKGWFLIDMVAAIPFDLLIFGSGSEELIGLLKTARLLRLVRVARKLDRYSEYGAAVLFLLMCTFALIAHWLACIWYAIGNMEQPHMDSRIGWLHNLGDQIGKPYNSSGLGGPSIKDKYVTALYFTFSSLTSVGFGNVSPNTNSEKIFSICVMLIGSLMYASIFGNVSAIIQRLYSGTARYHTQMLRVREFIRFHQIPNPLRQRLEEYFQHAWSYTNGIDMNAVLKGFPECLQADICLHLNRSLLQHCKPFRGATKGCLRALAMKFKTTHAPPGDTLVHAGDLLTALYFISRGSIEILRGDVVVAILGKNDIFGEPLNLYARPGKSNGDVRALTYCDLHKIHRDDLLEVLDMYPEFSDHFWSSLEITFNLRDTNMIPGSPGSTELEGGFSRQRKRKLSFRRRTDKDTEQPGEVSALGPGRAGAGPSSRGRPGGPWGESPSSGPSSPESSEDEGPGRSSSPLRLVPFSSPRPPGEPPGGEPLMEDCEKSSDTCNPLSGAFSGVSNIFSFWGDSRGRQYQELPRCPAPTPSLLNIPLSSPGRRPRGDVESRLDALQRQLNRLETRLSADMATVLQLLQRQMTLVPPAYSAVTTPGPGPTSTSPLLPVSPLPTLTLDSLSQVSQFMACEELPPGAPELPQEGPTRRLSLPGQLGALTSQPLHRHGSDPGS

| Compound | hERG current change (%, negative = inhibition) at 10uM |
| --- | --- |
| COC(=O)C1CCN(C(=O)c2sc3nc(-c4ccc(F)cc4)cn3c2C)CC1 | -59.5% |
| CCn1cc(C(=O)NCCCN2CC(C)CC(C)C2)c(=O)c2cc(S(=O)(=O)N(C)C3CCCCC3)ccc21 (centres unmarked) | -84.3% |
| O=C(Cc1ccc(Cl)cc1)N1CCN(C(=O)c2ccco2)CC1 | -12.8% |
| CCn1cc(C(=O)OC)c(=O)c2cc(S(=O)(=O)N(C)C3CCCCC3)ccc21 | -28.4% |
| CCOC(=O)c1c(CN2CCCCC2)oc2ccc(O)cc12.Cl | -54.3% |
| CCOC(=O)C1=C(C)NC(SC)=C(C#N)C1CC(C)C (centres unmarked) | -12.3% |
| CCN(CC)CCCNC(=O)C1CCN(c2ncnc3c2sc2cccc(F)c23)CC1 | -50.2% |
| Oc1ccc(-c2csc(NCc3ccco3)n2)cc1 | -10.2% |
| O=C(COc1ccc(Br)cc1CNCCCN1CCOCC1)Nc1ccccc1 | -47.8% |
| COc1ccc(F)cc1C(=O)C1CCCN(C(=O)CSc2ccccn2)C1 (centres unmarked) | -7.26% |
| COc1ccc(-n2ncc3c2CC(C)(C)CC3NC(=O)CCC2=NNC(=O)CC2)cc1 (centres unmarked) | 15.8% |
| Oc1cccc(Nc2nc(N3CCOCC3)nc(N3CCOCC3)n2)c1 | 8.76% |
| Cc1c(Cl)cccc1N1CC(C)(C)C1=O | -2.95% |
| COc1cc(COCC(O)CN2CCN(CCN3C(=O)c4cccc5cccc(c45)C3=O)CC2)cc(OC)c1OC.Cl (centres unmarked) | -62% |
| COc1cccc(CC(Cc2nc3ccccc3[nH]2)c2nc3ccccc3[nH]2)c1 (centres unmarked) | -33% |
| Cc1ccc2c(c1)N(C(=O)CCC(=O)NC1CCN(Cc3ccccc3)CC1)CC(C)O2 (centres unmarked) | -67.1% |
| Cc1ccc(Cn2c(C3CCCN3c3nc(C)cs3)nc3cc(C(F)(F)F)ccc32)cc1 (centres unmarked) | 0.159% |
| Cc1ccc(C(=O)NCc2ccco2)cc1S(=O)(=O)N1CCCCC1 | -18.6% |
| Cc1cc(C)cc(NC(=S)NCCN(C2CCCCC2)C2CCCC2)c1 | -69.6% |
| COc1ccccc1C1CC(c2cccc(NS(C)(=O)=O)c2)=NN1S(=O)(=O)c1ccccc1 (centres unmarked) | 3.08% |
| CC(=O)c1cccc(NC(=S)N2CCCC2)c1 | 9.57% |
| COc1ccc(CN2CCN(CC3CC3)CC2CCO)cc1C (centres unmarked) | -0.194% |
| COc1cc2c(cc1OC)C1(CCCC1)CNC2c1ccc([N+](=O)[O-])cc1.Cl (centres unmarked) | -50% |
| O=C(O)CSc1c2c(nc3cc(C(=O)NCCN4CCOCC4)ccc13)CCC2 | -6.18% |
| O=C(NC1CCCN(c2ccc(C(F)(F)F)cn2)C1)c1cc(Cl)ccc1F (centres unmarked) | 5.34% |

| Compound | hERG current change (%, negative = inhibition) at 10uM |
| --- | --- |
| COc1ccc(CCNCc2ccccc2)cc1.O=C(O)C(=O)O | -23.9% |
| CC(C)CCNC(=O)[C@H](Cc1ccccc1)N1Cc2ccccc2C1=O | -11.6% |
| O=C(OCN1C(=O)c2ccccc2C1=O)c1cccc(S(=O)(=O)N2CCOCC2)c1 | -3.06% |
| COc1cc(CN2CCN(Cc3ccc([N+](=O)[O-])cc3)CC2)c([N+](=O)[O-])cc1OC.O=C(O)C(=O)O | -68.2% |
| COC(=O)c1sc2ccccc2c1NC(=O)c1ccc(S(=O)(=O)N2CCCCC2)cc1 | 11.2% |
| COC(=O)C1=C(C)N(Cc2ccccc2)C(=O)N[C@H]1c1cccc(C(F)(F)F)c1 | -8.04% |
| O=S(=O)(c1ccccc1)N1CCN(Cc2ccc(Cl)cc2)CC1 | -22.7% |
| O=C(CN1CCCCCCC1)N/N=C/c1ccccc1F | -35.6% |
| COc1ccccc1N1CCN(CC(=O)Nc2ccc(CN3CCCCC3)cc2)CC1.Cl | -11.5% |
| CCN(CC)CCOc1ccccc1OC.O=C(O)C(=O)O | -11% |
| O=C(C1CCN(c2ncnc3c2sc2cccc(F)c23)CC1)N1CCCC1 | -19.7% |
| CSc1ccccc1C(=O)Nc1cc2c(cc1C(=O)O)OCCCO2 | 18.2% |
| CSCC[C@H](NC(=O)NCc1cccs1)C(=O)O | -10.4% |
| CC(=O)Nc1nc(-c2cccc3ccccc23)cs1 | -9.32% |
| COc1ccccc1NC(=O)COc1cc(Br)c(CNCCCN2CCOCC2)cc1OC | -54.6% |
| COc1ccc(CCCc2nnc(SCC(=O)Nc3cc(C)ccc3C)o2)cc1 | 0.676% |
| CCn1c(SCC(=O)Nc2oc(C)c3c(C)n[nH]c(=O)c23)nc2sc(C)c(C)c2c1=O | -61.7% |
| Cc1ccc(-c2nc3cnccn3c2Nc2ccc3c(c2)OCO3)o1 | -52.7% |
| CCOC(=O)c1cc(C(=O)Nc2sc3c(c2C#N)CCCC3)nn1C | 12.4% |
| O=C(O)c1cc([N+](=O)[O-])c(NCc2cccnc2)c([N+](=O)[O-])c1 | 9.52% |
| CN1CCN(CCCN(Cc2cccs2)C(=S)Nc2ccc(Cl)cc2)CC1 | -71.8% |
| Cn1c(CCC(=O)Nc2ccc(F)cc2)nc2cc(S(=O)(=O)N3CCOCC3)ccc21 | -17.7% |
| O=C(c1ccccc1Br)N1CCC(c2nc3ccccc3s2)CC1 | -35.1% |
| C=CCNC(=O)CSc1nc2ccccc2c(=O)n1CCc1ccc(OC)c(OC)c1 | -15.4% |
| CCn1c(=O)c(C(=O)NCc2ccccc2)c(O)c2ccccc21 | 19.1% |

| Compound | hERG current change (%, negative = inhibition) at 10uM |
| --- | --- |
| Cc1cc(C)cc(C(=O)NC(CC(N)=O)c2ccc(NCC3CC3)c([N+](=O)[O-])c2)c1 (centres unmarked) | -30.4% |
| O=C(CCCCn1c(=S)[nH]c2ccsc2c1=O)NCc1ccco1 | 16.6% |
| CC(C)Sc1nc2ccccc2n2cnnc12 | -6.25% |
| Fc1cccc(NCc2ccoc2)c1 | -7.89% |
| COc1ccc(NC(=O)CN2CCN(C(=S)NC3CCCC3)CC2)cc1 | -39.1% |
| O=C(Nc1ccccn1)c1ccc(Cl)c(S(=O)(=O)N2CCCCCC2)c1 | -32.7% |
| COc1ccc2c(c1)C(=O)Cc1ccccc1O2 | 0.762% |
| Cc1ccc(CNC(=O)c2cc(-c3ccccc3C)n(CC3CC(c4cccc([N+](=O)[O-])c4)=NO3)n2)cc1 (centres unmarked) | 13.6% |
| O=C(Nc1cccc(C(=O)O)c1)/C(=C/c1ccc([N+](=O)[O-])cc1)NC(=O)c1ccccc1 | -5.36% |
| COCc1c(C(=O)N2CCN(c3ncccn3)CC2)oc2ccccc12 | -7.68% |
| CC(C)Cn1c(=O)c2ccccc2n2c(CCC(=O)NC3CCN(Cc4ccccc4)CC3)nnc12 | -39.4% |
| CCSc1nnc(CNC(=O)C23CC4CC(CC(C4)C2)C3)n1Cc1ccccc1 | -5.81% |
| Cc1ccc2nc(-c3ccc(NS(=O)(=O)c4ccc(F)c(F)c4)cc3)sc2c1 | 23.3% |
| Cn1c(Cn2c(=O)sc3ccccc32)nnc1SCc1ccccc1F | -19.9% |
| OCCOc1ccc(CN2CCCC(N3CCN(c4ccc(F)cc4)CC3)C2)cc1 (centres unmarked) | -69.8% |
| Cc1ccc(S(=O)(=O)NCCC(=O)NNC(=O)COc2ccccc2Cl)cc1C | -1.77% |
| CN1C(=O)C(C)(C)c2cc(S(=O)(=O)N3CCCC(C(=O)NCc4ccccc4Cl)C3)ccc21 (centres unmarked) | 2.18% |
| COc1ccc(C(=O)N2CCN(S(=O)(=O)c3ccc(F)cc3)CC2)cc1OC | 10.9% |
| CCCCN(CC)CCNC(=O)c1cn(-c2ccc(Cl)cc2)c(=O)c2ccccc12 | -77.7% |
| CCNc1nc(CN2CCOCC2)nc2sc3c(c12)CCC3 | -7.54% |
| CCOC(=O)c1[nH]c2cc3c(cc2c1NC(=O)CN1CCc2ccccc2C1)OCO3 | -0.934% |
| COc1cc(C)nc(N2CCCC(C(=O)Nc3cccc(Cl)c3C)C2)n1 (centres unmarked) | 0.916% |
| COc1ccc(C(=O)NCC(=O)OCc2ccc([N+](=O)[O-])cc2)cc1 | -58.3% |
| CCN(CC)CCN(Cc1cc2cc3c(cc2[nH]c1=O)OCO3)C(=S)NCC(C)C | -55.1% |
| Cc1nc2c(Br)c3nc(C(F)(F)F)[nH]c3c(Br)c2[nH]1 | -4.86% |

| Compound | hERG current change (%, negative = inhibition) at 10uM |
| --- | --- |
| CCCc1cc(=O)oc2cc(OCc3cc(OC)c(OC)c(OC)c3)c(Cl)cc12 | 17.4% |
| O=C(COc1ccc(Cl)cc1)N1CCN(S(=O)(=O)c2ccccc2)CC1 | -54.6% |
| Cc1cc(C)cc(C(=O)N(C)C2CCCN(Cc3ccccc3F)C2)c1 (centres unmarked) | -13% |
| CC(C)(C)C(=O)NC(=S)Nc1ccccc1C(=O)NC1CCCCC1 | -18% |
| CCn1cc(C(=O)N[C@@H](CCSC)C(=O)NCCO)c(=O)c2cc3c(cc21)OCO3 | 20.6% |
| CCN(CC)CC(C)CNC(=O)C1(O)c2ccccc2NC(=O)N1c1ccc(Cl)c(Cl)c1 (centres unmarked) | 3.31% |
| O=S(=O)(NCc1cccnc1)c1ccc(Cl)c(Cl)c1 | -10.9% |
| Cc1oc(C(C)(C)C)cc1C(N)=O | 12.7% |
| CCOc1ccc2[nH]c3c(NCCOC)ncnc3c2c1 | -9.5% |
| O=C(Nc1ccccc1)NN(C(=O)CCl)c1ccccc1 | 6.85% |
| CC(C)NC(=O)CN1C(=O)NC(CCc2ccccc2)C1=O (centres unmarked) | 5.75% |
| COc1ccccc1CCNC(=O)c1ccc2nc[nH]c2c1 | 3.97% |
| COc1cccc(CC2(CO)CCCN(Cc3nc(-c4cccs4)oc3C)C2)c1 (centres unmarked) | -64.5% |
| COc1cc(CNCCc2ccc3c(c2)OCO3)cc(OC)c1OC.O=C(O)C(=O)O | -14.2% |
| Cc1cc(NCCCN(C)C)n2c(nc3ccccc32)c1C#N | -1.49% |
| Cc1cc(C(=O)COC(=O)c2cccn2C)c(C)n1Cc1ccco1 | 21.4% |
| CN(C)CCNC(=O)CCn1nc(-c2ccc(Cl)cc2)ccc1=O | -15.4% |
| COc1ccc(C2/C(=C(/O)c3ccccc3)C(=O)C(=O)N2c2ncccn2)cc1OC (centres unmarked) | 7.54% |
| N#Cc1nc(Cc2ccccc2)oc1N1CCC(Cc2ccccc2)CC1 | 24.5% |
| Cc1cccc(-n2c(SCc3cc(=O)n4ccsc4n3)nc3ccccc3c2=O)c1 | -5.76% |
| COc1ccc(-n2nc3c(c2NC(=O)c2ccc(S(=O)(=O)N4CCOCC4)cc2)CS(=O)(=O)C3)cc1 | 14.6% |
| FC(F)(F)c1cc(-c2cccs2)nc(N2CCOCC2)n1 | 1.94% |
| Cc1c(NC(=O)COC(=O)C23CC4CC(CC(O)(C4)C2)C3)c(=O)n(-c2ccccc2)n1C | 10.1% |
